Reference: a collection of fitness landscapes (doi:10.1126/science.1257360)
In all, about 140,000 sequences were measured (“enrichment ratio after two sorts for PhoP signalling”: median about 0, highest 2% from about 11 on). This is one part of a sample in which the highest values are shown more often than they occur.

B1: PhoQ; a variant is named by its letters at X, in order, P23837 (parent)
chain: MKKLLRLFFPLSLRVRFLLATAAVVLVLSLAYGMVALIGYSVSFDKTTFRLLRGESNLFYTLAKWENNKLHVELPENIDKQSPTMTLIYDENGQLLWAQRDVPWLMKMIQPDWLKSNGFHEIEADVNDTSLLLSGDHSIQQQLQEVREDDDDAEMTHSVAVNVYPATSRMPKLTIVVVDTIPVELKSSYMVWSWFIYVLSANLLLVIPLLWVAAWWSLRPIEALAKEVRELEEHNRELLNPATTRELTSLVRNLNRLLKSERERYDKYRTTLTDLTHSLKTPLXXLQXXLRSLRSEKMSVSDAEPVMLEQISRISQQIGYYLHRASMRGGTLLSRELHPVAPLLDNLTSALNKVYQRKGVNISLDISPEISFVGEQNDFVEVMGNVLDNACKYCLEFVEISARQTDEHLYIVVEDDGPGIPLSKREVIFDRGQRVDTLRPGQGVGLAVAREITEQYEGKIVAGESMLGGARMEVIFGRQHSAPKDE

Variants of: B1
Experiment: enrichment ratio after two sorts for PhoP signalling (ratio (wild type AVST 3.29)); higher = more functional
Conditions: with PhoP (E. coli)

| Variant | enrichment ratio |
| --- | --- |
| RPSF | ≤ 0.25 |
| GPMM | ≤ 0.25 |
| AHKW | ≤ 0.25 |
| PCPS | ≤ 0.25 |
| AQDI | ≤ 0.25 |
| SQQM | 15.9 |
| SAQM | 8.97 |
| SLQM | 7.14 |
| HIPP | ≤ 0.25 |
| TDCL | 1.96 |
| KHNK | ≤ 0.25 |
| YPTR | ≤ 0.25 |
| YCAA | ≤ 0.25 |
| QGSN | 20.2 |
| FVSN | ≤ 0.25 |
| QRSN | ≤ 0.25 |
| FFSN | ≤ 0.25 |
| NASN | ≤ 0.25 |
| QASN | 11.4 |
| KASG | ≤ 0.25 |
| QRSG | ≤ 0.25 |
| QASG | 17.4 |
| GMMP | ≤ 0.25 |
| DWWS | ≤ 0.25 |
| RCNY | ≤ 0.25 |
| NNFP | ≤ 0.25 |

| Variant | enrichment ratio |
| --- | --- |
| QNYN | ≤ 0.25 |
| NSYV | ≤ 0.25 |
| AVPN | ≤ 0.25 |
| FCMQ | 1.02 |
| FCDG | ≤ 0.25 |
| KSDG | ≤ 0.25 |
| TVDG | ≤ 0.25 |
| QTDG | 13.5 |
| QVDG | 30.4 |
| PVDG | ≤ 0.25 |
| QSDG | 11.8 |
| QGDG | 11.8 |
| FTDG | ≤ 0.25 |
| TSDG | 0.59 |
| FFDG | ≤ 0.25 |
| YTDG | ≤ 0.25 |
| LTLA | ≤ 0.25 |
| HNKA | ≤ 0.25 |
| AFKV | ≤ 0.25 |
| RRQL | ≤ 0.25 |
| RSSV | ≤ 0.25 |
| VLVH | ≤ 0.25 |
| TVDW | ≤ 0.25 |
| QEFN | 3.01 |
| MEFH | 4.99 |
| QEFH | ≤ 0.25 |

| Variant | enrichment ratio |
| --- | --- |
| TEFI | 9.19 |
| MEFN | 7.67 |
| TEFH | 12.1 |
| TEFP | ≤ 0.25 |
| TEFQ | 8.52 |
| TEFS | 10.9 |
| TEFC | 14.4 |
| TEFN | 18.2 |
| TEFA | 11.3 |
| GKHH | ≤ 0.25 |
| NVPN | ≤ 0.25 |
| VKNT | ≤ 0.25 |
| GVCV | 3.13 |
| AWFR | ≤ 0.25 |
| RMDG | ≤ 0.25 |
| DDGS | ≤ 0.25 |
| LMRD | ≤ 0.25 |
| FKNL | ≤ 0.25 |
| FPYE | ≤ 0.25 |
| HPWR | ≤ 0.25 |
| WNMS | ≤ 0.25 |
| NTFG | ≤ 0.25 |
| TEFG | 19 |
| MEFG | 5.56 |
| NEFG | ≤ 0.25 |
| WVYE | ≤ 0.25 |

| Variant | enrichment ratio |
| --- | --- |
| PMID | ≤ 0.25 |
| AHCG | 15.3 |
| KDCG | ≤ 0.25 |
| VHCG | ≤ 0.25 |
| FDCG | ≤ 0.25 |
| PGCG | ≤ 0.25 |
| RGCG | ≤ 0.25 |
| ANCG | 26.6 |
| TGCG | 24.4 |
| AKCG | 2.88 |
| NHCG | ≤ 0.25 |
| ADCG | 1.58 |
| TDCG | 13.4 |
| AIDP | ≤ 0.25 |
| IFDW | ≤ 0.25 |
| PKQC | ≤ 0.25 |
| DRKW | ≤ 0.25 |
| LGNW | ≤ 0.25 |
| FFWM | ≤ 0.25 |
| FMLS | ≤ 0.25 |
| AHIG | ≤ 0.25 |
| ANIG | 29.2 |
| ADIG | ≤ 0.25 |
| REKI | ≤ 0.25 |
| KRHD | ≤ 0.25 |
| LMWD | ≤ 0.25 |

| Variant | enrichment ratio |
| --- | --- |
| GENS | ≤ 0.25 |
| GELM | 15.9 |
| GYLG | ≤ 0.25 |
| GETC | 3.51 |
| GEKA | ≤ 0.25 |
| GETI | 11.6 |
| GETH | ≤ 0.25 |
| GETK | ≤ 0.25 |
| GELG | 22.4 |
| GYLH | ≤ 0.25 |
| GELH | 11.9 |
| GELF | 9.93 |
| HGYA | ≤ 0.25 |
| STTP | ≤ 0.25 |
| YKHK | ≤ 0.25 |
| SYEL | ≤ 0.25 |
| TAIS | 0.325 |
| NLWP | ≤ 0.25 |
| RDCA | ≤ 0.25 |
| EMPC | ≤ 0.25 |
| PMHF | ≤ 0.25 |
| DDQI | ≤ 0.25 |
| PLHV | ≤ 0.25 |
| KPNT | ≤ 0.25 |
| RISY | ≤ 0.25 |
| GELA | 18.1 |

| Variant | enrichment ratio |
| --- | --- |
| GELS | 8.59 |
| GEWI | ≤ 0.25 |
| ASCY | 0.505 |
| LYCM | ≤ 0.25 |
| SGIV | 7.69 |
| ANIQ | 11 |
| HVDI | ≤ 0.25 |
| WNPW | ≤ 0.25 |
| TECA | 0.528 |
| TECI | 2.38 |
| TECS | 26.8 |
| NECQ | ≤ 0.25 |
| TECG | 15.7 |
| TEGQ | ≤ 0.25 |
| TECQ | 12.3 |
| TEYY | 10.3 |
| NECG | ≤ 0.25 |
| TEEG | 9.76 |
| TEAI | 20.4 |
| NEAI | ≤ 0.25 |
| KAWS | ≤ 0.25 |
| GAMP | ≤ 0.25 |
| KTEG | ≤ 0.25 |
